Laboratory results taken from PubChem BioAssay (NCI).
The panel holds about 79,000 compounds, 15% with a hit somewhere; the sample as a whole holds those more often. Unmarked numbers belong to inactive results. Cut-off read from the data, not from the text of the source: active = growth inhibition above about 70%; inactive = the rest.

Assay: NCI Yeast Anticancer Drug Screen. Data for the rad50 strain (AID 155);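 note: 0% = growth of vehicle-only cultures of the same strain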
Settings: S. cerevisiae rad50 strain growth inhibition; at 50.0 µM; active compounds read high
Method in brief: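 Readout: growth inhibition relative to vehicle-treated cultures. Compound exposure was carried out in a genetically defined yeast strain deficient in DNA damage repair.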

Row | SMILES | growth inhibition
1 | CC(NC(=O)C(CC(=O)OCc1ccccc1)NC(=O)OCc1ccccc1)c1ccccc1 (stereo not given) | 9.5%
2 | C1CCC(N(CCN(C2CCCCC2)C2CCCCC2)C2CCCCC2)CC1 | -38.5%
3 | N=C1CCCC1C(=S)SCCC(N)=O (stereo not given) | -11.8%
4 | COC(=O)C(Cc1cc(OC)c(OC)c(OC)c1)(NC(=O)c1ccccc1)P(=O)(OC)OC (stereo not given) | -14.2%
5 | CCCCCCCCCCCCCCCC(=O)OCC(COP(=O)(O)OC1CCC2(C)C(=CCC3C2CCC2(C)C(C(C)CCCC(C)C)CCC32)C1)OC(=O)CCCCCCCCCCCCCCC (stereo not given) | 1.9%
6 | Cn1c(COc2ccc(/C=N\NC(=O)c3ccc(C(=O)N/N=C/c4ccc(OCc5c[n+]6ccccc6n5C)cc4)cc3)cc2)c[n+]2ccccc12 | -5%
7 | CC1(C)C(=NNC(=S)NN)C(C)(C)C1=NNC(=S)NN | 40.5%
8 | COc1ccc(Nc2ccnc3cc(Cl)ccc23)cc1CCN | 4.65%
9 | CCOC(=O)C(C)c1nc2cc(F)c(F)cc2[nH]c1=O (stereo not given) | -5.45%
10 | Cc1ccc(/C(=C/CN2CC3CCC(CC3)C2)c2ccccc2)cc1 | -1.15%
11 | O=C1CCCCc2cccc(O)c21 | 2%
12 | CC(O)COC(C)COC(C)c1ccccc1 (stereo not given) | 1.6%
13 | COc1cc(\C=N/N=C/C=C/c2ccccc2)cc(OC)c1OC | 0.55%
14 | CN(C)C(=O)C1C2CCC(C3CC32)C1C(=O)N(C)C (stereo not given) | 22.9%
15 | Cc1n[nH]c2ccccc2c1=O | -4.85%
